These results are taken from PubChem BioAssay (NCATS).

Values joined by “and” are separate entries in the source; they are usually repeats but may differ in a detail not shown here. Equal values may be shown once. Inconclusive results are not listed. Active and inactive are the calls of the source. Unless noted, calls come from the whole dose curve.

A short description of test [1]: qHTS for Inhibitors of ATXN expression: Validation of Cytotoxic Assay (AID 588349; active = well fitted curve in the direction sought with a large enough effect; an effect the other way counts as inactive or inconclusive;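 note: cells exposed to compound for 72 hr; % is set by controls: 0 for no effect and ±100 for the full control effect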). A digest of the protocol: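 HEK293, compound dose series, 72 hr / 37 degrees C; viability via CellTiter Glo (intracellular ATP).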
The nature of test [2]: qHTS for Inhibitors of ATXN expression: Validation (AID 588378; active = well fitted curve in the direction sought with a large enough effect; an effect the other way counts as inactive or inconclusive; note: series mostly up to about 57 µM; % is set by controls: 0 for no effect and ±100 for the full control effect; nearly all actives have a fitted effect of over 75% in size). The procedure, abridged: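 After a 2 h attachment and 24 h compound incubation, HEK293-ATXN2-FFLuc wells are read for fluorescence at 405 nm excitation/525 nm emission as a viability measure, then for Bright-Glo luminescence reflecting ATXN2 expression.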
(qHTS replaces the single test concentration by a dilution series.)

In test [3] the target is DNA dC->dU-editing enzyme APOBEC-3G (Homo sapiens) (UniProt Q9HC16). The experiment in a line: qHTS for inhibitors of Vif-A3G interactions: Validation (AID 588379; active = well fitted curve in the direction sought with a large enough effect; an effect the other way counts as inactive or inconclusive; note: 0% is about no effect). A digest of the protocol: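 HeLa cells stably expressing Vif and A3G-eYFP, 700 cells/well, incubated overnight at 37 deg C, then exposed to compound overnight at 37 deg C. Inhibition of Vif-mediated degradation read as increased yellow fluorescence (Ex 488/Em 500-530) by laser-scanning cytometry.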
DNA dC->dU-editing enzyme APOBEC-3G (Homo sapiens), sequence (Q9HC16 whole entry, looked up): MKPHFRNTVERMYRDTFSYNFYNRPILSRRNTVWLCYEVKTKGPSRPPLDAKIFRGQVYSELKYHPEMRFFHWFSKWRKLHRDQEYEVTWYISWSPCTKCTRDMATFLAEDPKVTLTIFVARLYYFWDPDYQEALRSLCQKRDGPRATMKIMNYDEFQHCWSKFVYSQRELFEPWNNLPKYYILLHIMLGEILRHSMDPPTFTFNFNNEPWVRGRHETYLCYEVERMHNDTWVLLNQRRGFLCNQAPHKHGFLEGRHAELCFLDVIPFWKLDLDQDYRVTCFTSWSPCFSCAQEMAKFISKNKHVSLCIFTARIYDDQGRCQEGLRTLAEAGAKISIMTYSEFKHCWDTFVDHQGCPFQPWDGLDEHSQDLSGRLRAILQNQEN

For test [4], the target named is Estrogen receptor (Homo sapiens) (UniProt P03372). The experiment in a line: qHTS assay for small molecule antagonists of estrogen receptor alpha signaling (AID 588513; active = well fitted curve in the direction sought with a large enough effect in the signal ratio, with a control signal flat, not every such curve was filed as active; the % refers to the signal ratio; note: % is set by controls: 0 for no effect and ±100 for the full control effect). A digest of the protocol: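 Antagonist-mode qHTS in ER-alpha-UAS-bla HEK 293 cells: compound titration, 0.5nM estradiol for 18 h, CCF4 fluorescence, Hill-derived IC50.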
Estrogen receptor (Homo sapiens), sequence (P03372 whole entry, looked up): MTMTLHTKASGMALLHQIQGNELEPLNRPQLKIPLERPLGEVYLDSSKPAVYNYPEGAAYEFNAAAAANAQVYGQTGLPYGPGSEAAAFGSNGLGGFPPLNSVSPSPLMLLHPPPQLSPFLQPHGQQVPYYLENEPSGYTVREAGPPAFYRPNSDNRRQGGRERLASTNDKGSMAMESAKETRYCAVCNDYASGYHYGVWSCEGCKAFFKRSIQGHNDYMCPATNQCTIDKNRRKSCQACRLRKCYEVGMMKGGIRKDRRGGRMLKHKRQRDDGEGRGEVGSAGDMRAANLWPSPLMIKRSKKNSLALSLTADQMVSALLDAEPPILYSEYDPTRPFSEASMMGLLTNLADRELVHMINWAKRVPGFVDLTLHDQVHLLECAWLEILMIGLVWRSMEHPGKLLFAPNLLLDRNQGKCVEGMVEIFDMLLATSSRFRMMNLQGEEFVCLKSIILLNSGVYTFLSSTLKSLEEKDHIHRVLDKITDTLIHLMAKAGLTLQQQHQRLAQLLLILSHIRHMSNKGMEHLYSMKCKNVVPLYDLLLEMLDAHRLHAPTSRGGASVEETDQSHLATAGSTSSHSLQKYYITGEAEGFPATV
Test [5] shares this target. Nature of the test: qHTS assay for small molecule agonists of estrogen receptor alpha signaling (AID 588514).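 Note: 0% = vehicle only and 100% = reference agonist; nearly all actives have a fitted effect of over 70% in size.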 A digest of the protocol: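 Reporter-gene assay. […] controls beta-lactamase in HEK 293 GripTite cells; after 18 hrs with compound, CCF4 substrate is added for 2 hrs and fluorescence is read.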
A short description of test [6]: qHTS assay for small molecule antagonists of peroxisome proliferator-activated receptor delta signaling (AID 588535; active = well fitted inhibition curve with a large enough effect in the signal ratio, with a control signal flat, not every such curve was filed as active; the % refers to the signal ratio;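 for max response: cells co-treated with a PPAR-delta agonist as stimulator during compound exposure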). The following applies: HEK293T PPARd-UAS-bla, beta-lactamase FRET ratio, 18 h; 460 nm channel. The procedure, abridged: (§1)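 GeneBLAzer PPAR-delta-UAS-bla HEK293T cells in medium with 2% charcoal/dextran FBS were preincubated 5 hrs at 37 C, then given compounds, incubated 18 hrs at 37 C, and read by CCF4 beta-lactamase fluorescence; IC50 from Hill fits.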

Test [7] deals with Peroxisome proliferator-activated receptor delta (Homo sapiens) (UniProt Q03181). Described as above. A digest of the protocol:
as §1

Test [8] concerns the target Peroxisome proliferator-activated receptor gamma (Homo sapiens) (UniProt P37231). The experiment in a line: qHTS assay for small molecule agonists of peroxisome proliferator-activated receptor gamma signaling (AID 588536; active = well fitted curve in the direction sought with a large enough effect in the signal ratio, with a control signal flat, not every such curve was filed as active; the % refers to the signal ratio;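 note: 0% = DMSO basal wells and 100% = rosiglitazone at 2 µM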). The procedure, abridged: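 GeneBLAzer PPAR-gamma-UAS-bla HEK293 cells in 1% charcoal/dextran-treated FBS medium were treated 16 h at 37 C with compounds. Beta-lactamase activity was read by CCF4 ratio (460/530 nm). Response was normalized to 2 uM rosiglitazone (100%) and DMSO, then Hill-fitted for EC50 and efficacy.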

Test [9] has the same target. Nature of the test: qHTS assay for small molecule antagonists of peroxisome proliferator-activated receptor gamma signaling (AID 588537; active = well fitted inhibition curve with a large enough effect in the signal ratio, with a control signal flat, not every such curve was filed as active; the % refers to the signal ratio; note: potency is the fitted concentration of half-maximal effect). The procedure, abridged: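 PPAR-gamma-UAS-bla HEK293 cells (3000/well, 1% charcoal/dextran-stripped FBS) were preincubated 6-6.5 h at 37 C, given titrated compounds, then stimulated with 50 nM rosiglitazone for 16 h. Beta-lactamase activity was read with CCF4 dye; IC50 came from Hill fits.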

Test [10] in a line: qHTS assay for small molecule agonists of retinoid X receptor alpha signaling (AID 588544).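 For activation: 0% = DMSO basal wells and 100% = reference agonist.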 The following applies: HEK293T RXRa-UAS-bla, beta-lactamase reporter, 18 h; 530 nm emission.
Test [11] concerns the target Retinoic acid receptor RXR-alpha (Homo sapiens) (UniProt P19793). The description is as above.
The target of test [12] is Thyroid hormone receptor beta (Homo sapiens) (UniProt P10828). Nature of the test: qHTS assay for small molecule agonists of thyroid hormone receptor beta signaling (AID 588545).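 Note: 0% = DMSO only and 100% = 10 nM T3.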 A digest of the protocol: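 Beta-lactamase reporter activity under TR response element control is measured in HEK 293 cells after 18 hrs compound exposure. Signal is ratiometric CCF4 fluorescence, 460/530 nm.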
Thyroid hormone receptor beta (Homo sapiens), sequence (P10828 whole entry, looked up): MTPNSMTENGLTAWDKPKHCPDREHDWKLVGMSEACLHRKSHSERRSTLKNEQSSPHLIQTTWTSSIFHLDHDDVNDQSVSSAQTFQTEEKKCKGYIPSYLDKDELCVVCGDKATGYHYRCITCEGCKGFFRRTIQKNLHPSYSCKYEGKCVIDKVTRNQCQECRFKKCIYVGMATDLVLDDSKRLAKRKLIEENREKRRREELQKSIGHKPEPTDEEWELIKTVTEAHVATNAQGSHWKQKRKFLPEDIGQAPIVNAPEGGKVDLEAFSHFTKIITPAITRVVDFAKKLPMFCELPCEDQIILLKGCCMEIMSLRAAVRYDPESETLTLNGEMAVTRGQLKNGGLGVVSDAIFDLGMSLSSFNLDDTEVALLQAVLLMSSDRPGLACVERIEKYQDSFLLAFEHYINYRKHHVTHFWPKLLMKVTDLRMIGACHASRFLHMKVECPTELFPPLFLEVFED

The nature of test [13]: qHTS assay for small molecule antagonists of retinoid X receptor alpha signaling (AID 588546).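 Note: cells stimulated with 9-cis-retinoic acid as agonist; % is set by controls: 0 for no effect and ±100 for the full control effect.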 The following applies: HEK293T RXRa-UAS-bla, beta-lactamase ratio, antagonist mode; measured here: W530 green channel, cytotoxicity proxy. The procedure, abridged:
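Beta-lactamase reporter inhibition, read as CCF4 fluorescence ratio (ex 405, em 460/530 nm) after 2 h at RT. HEK293T UAS-bla cells, 2500/well, were stimulated with 9-cis-RA at 500 or 100 nM final alongside test compound for 18 h at 37 C.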

Test [14] concerns the target Glucocorticoid receptor (Homo sapiens) (UniProt P04150). The experiment in a line: qHTS assay for small molecule agonists of glucocorticoid receptor signaling (AID 588532; active = well fitted curve in the direction sought with a large enough effect in the signal ratio, with a control signal flat; the % refers to the signal ratio;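 note: 100% = dexamethasone at 0.1 µM and 0% = DMSO only wells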). The following applies: HeLa MMTV-bla, beta-lactamase ratio, agonist, 18 h; stronger effect = higher value; percent of dexamethasone control, DMSO zero. A digest of the protocol: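 MMTV-bla HeLa, beta-lactamase reporter; medium with 1% charcoal/dextran-stripped FBS; cpds up to 92 uM, 18 h, 37 C; CCF4 readout 460/530 nm; Hill fit → EC50, efficacy vs 0.1 uM dexamethasone = 100%.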

For test [15] the target is unchanged. Nature of the test: qHTS assay for small molecule antagonists of glucocorticoid receptor signaling (AID 588533; active = well fitted inhibition curve with a large enough effect in the signal ratio, with a control signal flat, not every such curve was filed as active; the % refers to the signal ratio;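 note: cells stimulated with 2 nM dexamethasone as agonist; % is set by controls: 0 for no effect and ±100 for the full control effect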). A digest of the protocol: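 Antagonist-mode qHTS: compound titrations added to GRE-bla HeLa cells, then dexamethasone 2 nM final; 18 h, 37 C. CCF4 FRET fluorescence normalized to dexamethasone and DMSO; IC50 from Hill fit.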
For test [16], the target named is Bile acid receptor (Homo sapiens) (UniProt Q96RI1). Nature of the test: qHTS assay for small molecule antagonists of farnesoid X receptor signaling (AID 588526). Note: % is set by controls: 0 for no effect and ±100 for the full control effect. A digest of the protocol:
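Concentration-response titrations were fitted to the Hill equation for half-maximal inhibition and maximal response, with data normalised to 50 uM chenodeoxycholic acid and DMSO control wells. Cells: FXR-UAS-bla HEK293T, dialyzed FBS.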

For test [17], the target named is Vitamin D3 receptor (Homo sapiens) (UniProt P11473). The experiment in a line: qHTS assay for small molecule antagonists of vitamin D receptor signaling (AID 588541). A digest of the protocol:
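VDR-UAS-bla HEK293T cells (2000/well, 2% charcoal-stripped FBS) were treated with titrated compounds plus 1-alpha,25-dihydroxyvitamin D3 (50 nM or 3 nM final) for 16 h at 37 C. CCF4 beta-lactamase fluorescence was read; Hill fits gave IC50.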

Test [18] shares this target. Nature of the test: qHTS assay for small molecule agonists of vitamin D receptor signaling (AID 588543).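 Note: 0% = DMSO basal and 100% = reference agonist control.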 The procedure, abridged: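 Measured: β-lactamase reporter activity (CCF4, 405 nm excitation, 460/530 nm emission) in HEK293T VDR-UAS-bla cells after 16 h compound exposure at 37 °C. Normalization against 50 nM 1α,25-dihydroxyvitamin D3 and DMSO; Hill-fit EC50.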

Test [19] deals with Androgen receptor (Homo sapiens) (UniProt P10275). Nature of the test: qHTS assay for small molecule agonists of androgen receptor signaling (AID 588515; active = well fitted curve in the direction sought with a large enough effect in the signal ratio, with a control signal flat; the % refers to the signal ratio; note: % is set by controls: 0 for no effect and ±100 for the full control effect). The following applies: AR-UAS-bla HEK293, beta-lactamase ratio, agonist 16 h; stronger effect = higher value. A digest of the protocol: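 EC50 and efficacy came from Hill fits of titrations (up to 92 uM) normalized to 30 nM R1881 as 100% and DMSO as 0%. Compound exposure was 16 h at 37 C on AR-UAS-bla HEK293 cells, with a 405/460/530 nm CCF4 fluorescence read.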

Peroxisome proliferator-activated receptor delta (Homo sapiens), sequence (Q03181 whole entry, looked up): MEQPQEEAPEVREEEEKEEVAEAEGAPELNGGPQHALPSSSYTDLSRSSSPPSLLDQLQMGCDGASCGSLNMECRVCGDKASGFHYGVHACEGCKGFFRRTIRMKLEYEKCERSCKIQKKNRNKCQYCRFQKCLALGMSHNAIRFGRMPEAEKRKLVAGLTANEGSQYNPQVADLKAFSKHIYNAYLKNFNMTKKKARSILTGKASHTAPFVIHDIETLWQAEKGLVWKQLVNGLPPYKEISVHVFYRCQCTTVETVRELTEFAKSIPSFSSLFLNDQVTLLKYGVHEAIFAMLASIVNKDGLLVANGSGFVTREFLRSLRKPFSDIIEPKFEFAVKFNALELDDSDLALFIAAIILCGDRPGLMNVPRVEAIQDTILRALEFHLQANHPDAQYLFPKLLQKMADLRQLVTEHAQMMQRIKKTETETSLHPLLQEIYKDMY
Glucocorticoid receptor (Homo sapiens), sequence (P04150 whole entry, looked up): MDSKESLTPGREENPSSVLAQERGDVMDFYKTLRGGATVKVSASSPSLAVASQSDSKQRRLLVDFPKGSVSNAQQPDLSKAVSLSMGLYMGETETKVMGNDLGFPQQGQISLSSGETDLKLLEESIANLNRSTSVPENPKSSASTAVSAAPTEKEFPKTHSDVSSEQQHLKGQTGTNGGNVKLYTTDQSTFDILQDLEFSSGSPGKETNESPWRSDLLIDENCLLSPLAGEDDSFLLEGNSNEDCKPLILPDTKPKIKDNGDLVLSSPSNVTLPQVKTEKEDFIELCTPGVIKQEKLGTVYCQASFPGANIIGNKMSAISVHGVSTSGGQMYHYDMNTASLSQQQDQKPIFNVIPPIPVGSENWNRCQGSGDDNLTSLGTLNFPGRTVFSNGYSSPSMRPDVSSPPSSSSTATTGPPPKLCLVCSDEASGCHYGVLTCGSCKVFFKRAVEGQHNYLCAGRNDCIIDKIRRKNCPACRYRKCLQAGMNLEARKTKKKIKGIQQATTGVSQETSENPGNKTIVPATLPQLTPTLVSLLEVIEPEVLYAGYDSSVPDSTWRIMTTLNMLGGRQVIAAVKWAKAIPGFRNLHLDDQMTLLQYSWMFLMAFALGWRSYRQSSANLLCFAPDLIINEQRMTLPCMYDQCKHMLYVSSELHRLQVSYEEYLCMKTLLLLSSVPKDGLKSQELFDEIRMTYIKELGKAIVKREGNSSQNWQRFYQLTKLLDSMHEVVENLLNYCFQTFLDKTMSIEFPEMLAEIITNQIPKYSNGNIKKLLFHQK
Retinoic acid receptor RXR-alpha (Homo sapiens), sequence (P19793 whole entry, looked up): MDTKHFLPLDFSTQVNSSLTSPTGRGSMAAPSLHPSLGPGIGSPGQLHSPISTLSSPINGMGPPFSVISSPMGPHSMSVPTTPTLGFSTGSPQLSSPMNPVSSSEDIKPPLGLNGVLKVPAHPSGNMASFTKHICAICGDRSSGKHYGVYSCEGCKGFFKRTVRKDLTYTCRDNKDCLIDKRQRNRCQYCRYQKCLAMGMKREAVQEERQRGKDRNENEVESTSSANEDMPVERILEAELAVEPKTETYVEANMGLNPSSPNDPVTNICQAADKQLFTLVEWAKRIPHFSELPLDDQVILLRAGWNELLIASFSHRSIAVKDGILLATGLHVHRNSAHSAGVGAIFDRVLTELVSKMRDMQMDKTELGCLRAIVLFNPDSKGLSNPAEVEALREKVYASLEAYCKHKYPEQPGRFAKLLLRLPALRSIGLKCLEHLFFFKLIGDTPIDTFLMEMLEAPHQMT
Bile acid receptor (Homo sapiens), sequence (Q96RI1 whole entry, looked up): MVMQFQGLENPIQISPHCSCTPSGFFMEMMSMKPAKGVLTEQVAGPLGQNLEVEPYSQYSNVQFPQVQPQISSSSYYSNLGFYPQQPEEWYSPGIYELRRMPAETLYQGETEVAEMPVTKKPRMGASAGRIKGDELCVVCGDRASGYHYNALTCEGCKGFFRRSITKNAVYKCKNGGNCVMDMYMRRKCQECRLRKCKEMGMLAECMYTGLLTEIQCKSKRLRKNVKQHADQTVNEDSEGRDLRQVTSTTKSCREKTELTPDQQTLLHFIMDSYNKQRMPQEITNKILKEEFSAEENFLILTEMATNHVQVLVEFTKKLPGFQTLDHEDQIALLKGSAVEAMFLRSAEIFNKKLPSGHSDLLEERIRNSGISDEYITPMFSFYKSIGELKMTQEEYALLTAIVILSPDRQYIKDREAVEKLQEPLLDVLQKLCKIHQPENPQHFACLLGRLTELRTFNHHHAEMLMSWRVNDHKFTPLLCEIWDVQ
Peroxisome proliferator-activated receptor gamma (Homo sapiens), sequence (P37231 whole entry, looked up): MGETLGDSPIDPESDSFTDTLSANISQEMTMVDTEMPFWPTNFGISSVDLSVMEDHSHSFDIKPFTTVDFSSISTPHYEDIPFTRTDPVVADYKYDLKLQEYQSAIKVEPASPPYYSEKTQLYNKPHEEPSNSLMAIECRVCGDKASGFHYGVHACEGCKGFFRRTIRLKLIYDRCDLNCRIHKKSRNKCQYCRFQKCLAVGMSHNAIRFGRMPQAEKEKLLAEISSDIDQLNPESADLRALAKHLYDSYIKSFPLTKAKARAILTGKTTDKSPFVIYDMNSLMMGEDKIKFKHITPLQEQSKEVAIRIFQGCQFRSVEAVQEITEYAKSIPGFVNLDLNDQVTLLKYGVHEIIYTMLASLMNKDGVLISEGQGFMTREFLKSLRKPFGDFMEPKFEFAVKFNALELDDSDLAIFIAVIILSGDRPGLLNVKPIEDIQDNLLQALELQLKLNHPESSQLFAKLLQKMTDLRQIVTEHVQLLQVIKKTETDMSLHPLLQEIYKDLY
Vitamin D3 receptor (Homo sapiens), sequence (P11473 whole entry, looked up): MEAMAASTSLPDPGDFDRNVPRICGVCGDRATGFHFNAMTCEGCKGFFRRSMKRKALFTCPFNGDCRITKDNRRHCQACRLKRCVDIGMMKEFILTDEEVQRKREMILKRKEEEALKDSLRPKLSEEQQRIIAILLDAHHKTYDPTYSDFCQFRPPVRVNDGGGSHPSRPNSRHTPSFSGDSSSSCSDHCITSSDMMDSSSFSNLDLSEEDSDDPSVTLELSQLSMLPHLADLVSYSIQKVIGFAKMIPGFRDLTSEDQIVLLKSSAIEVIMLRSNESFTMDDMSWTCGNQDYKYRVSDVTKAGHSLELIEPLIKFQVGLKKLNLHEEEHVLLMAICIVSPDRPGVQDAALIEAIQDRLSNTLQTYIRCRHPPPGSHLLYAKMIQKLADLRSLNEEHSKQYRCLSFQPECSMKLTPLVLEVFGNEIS

For `Nc1ccn([C@H]2CC[C@@H](CO)O2)c(=O)n1`, the result in [1], in test [3], in test [4], in test [5], in test [7] and in test [8] was inactive. For the same molecule, the molecule was classed as inactive in [11] and in [12]. In addition, the Potency result in test [2] and in [9] was “inactive” each time. Moreover, the max response in test [6] was -2.4% and 34.8%; in [10] it was -7.85% and -11%; in test [13] it was -1.8% and -6%.
Consider `CC(C)Cc1ccc(C(C)C(=O)O)cc1` (stereo not given), for which the molecule was called inactive in [1], in [4], in [5], in [7], in test [8] and in test [11]. In [12], the result was inactive. Further, the Potency result in test [2], in test [15] and in [9] was “inactive” each time. Moreover, the activation in [14] is -8.45% (inactive). Moreover, the max response in test [6] came out at 43%; in [10], 27.4%; in test [13] it was 4.68%.
With `Cn1c(=O)c2c(ncn2C)n(C)c1=O`, the molecule was called inactive in [1], in [3], in test [8] and in test [11]. Further, the Potency entry in [2], in test [15] and in [9] was “inactive” in each case. For the same molecule, the activation in test [14] was -1.83% (inactive). For the same molecule, the max response in test [10] was -3.75% and 14.5%; in test [13], 0.479% and 2.47%.
Take `Cn1ccc2cc3c(cc21)CCN3C(=O)Nc1cccnc1`: the result in test [1] and in test [3] was inactive. Also, in test [2], the Potency entry was “inactive”.
As to `O=c1c(O)c(-c2ccc(O)c(O)c2)oc2cc(O)cc(O)c12`, the molecule was called inactive in test [1] and in [3]. For the same molecule, the Potency entry in test [2] was “inactive”.
Turning to `Cn1cnc2c1c(=O)[nH]c(=O)n2C`, the molecule was classed as inactive in test [1], in [3], in [7], in test [8], in test [17] and in [18]. Moreover, the outcome in test [12] was inactive. The Potency entry in [2], in [16], in [15] and in [9] was “inactive” throughout. In addition, the activation in [14] was -4.06% (inactive). Besides, the max response in [6] was -1.33%; in test [13] it was -0.801%.
On to `CN(Cc1cnc2nc(N)nc(N)c2n1)c1ccc(C(=O)N[C@@H](CCC(=O)O)C(=O)O)cc1`, for which the outcome in [1], in test [3] and in test [12] was inactive. Further, the Potency result in test [2] was “inactive”. Also, the activation in [19] was 0.214% (inactive). In addition, the Potency in test [9] is 447 nM (active).
Regarding `CN1C(C(=O)Nc2ccccn2)=C(O)c2ccccc2S1(=O)=O`, the molecule was classed as inactive in test [1] and in [3]. For the same molecule, the Potency result in test [2] is “inactive”.
For `Cn1c(=O)c2[nH]cnc2n(C)c1=O`, the outcome in [1], in test [4], in test [5], in test [8], in test [11] and in test [12] was inactive. Moreover, the Potency result in [2] and in [16] was “inactive” throughout. Further, the max response in test [10] was -12.6%; in test [13], -3.21%.
Turning to `NS(=O)(=O)c1cc2c(cc1Cl)NCNS2(=O)=O`, the call in [1], in [4], in [5], in test [8], in test [17] and in [18] was inactive. Also, the call in test [11] and in test [12] was inactive. Also, the Potency result in test [2], in [16], in test [15] and in [9] was “inactive” throughout. The activation in [14] was -0.573% (inactive). For the same molecule, the max response in [10] is 1.78% and -10.2%; in [13], -4.08% and -3.49%.
For `Nc1nnc(-c2cccc(Cl)c2Cl)c(N)n1`, the molecule was called inactive in [1] and in test [3]. For the same molecule, in [2], the Potency entry was “inactive”.
`Cc1ccc(C(=O)Nc2ccc(S(=O)(=O)O)c3cc(S(=O)(=O)O)cc(S(=O)(=O)O)c23)cc1NC(=O)c1cccc(NC(=O)Nc2cccc(C(=O)Nc3cc(C(=O)Nc4ccc(S(=O)(=O)O)c5cc(S(=O)(=O)O)cc(S(=O)(=O)O)c45)ccc3C)c2)c1`: the molecule was called inactive in [1] and in test [3]. Moreover, the Potency result in test [2] is “inactive”.
Regarding `Cc1cn([C@H]2C=C[C@@H](CO)O2)c(=O)[nH]c1=O`, the molecule was called inactive in test [1], in [7], in test [8], in test [17], in [18] and in [11]. Also, in [12], the call was inactive. The Potency result in test [2], in test [16] and in test [9] was “inactive” each time. Moreover, the max response in [6] is 27.7% and 7.49%; in test [10], -12.5% and -2.44% and -13%; in [13], -1.05% and 0.328% and -3.51%.
With `O=C(c1ccc(F)cc1)C1CCN(CCn2c(=O)[nH]c3ccccc3c2=O)CC1`, the outcome in [1] and in [3] was inactive. Further, in test [2], the Potency entry was “inactive”.
As to `N[C@@H](Cc1c[nH]c2ccc(O)cc12)C(=O)O`, the outcome in test [1], in test [4], in test [5], in test [7], in test [8] and in test [17] was inactive. Besides, the molecule was classed as inactive in [18] and in test [11]. Further, the Potency result in test [2] and in [9] was “inactive” each time. In addition, in test [14], the activation is -7.97% (inactive). Moreover, the max response in test [6] is 3.83%; in test [10], -7.77%; in test [13] it was 1.87%.
`NC(=O)OCC(COC(N)=O)c1ccccc1`: the result in test [1] and in test [3] was inactive. Further, the Potency entry in [2] was “inactive”.
